Assay results from the supplement of paper PMC11732987, “Enantioselective OTUD7B fragment discovery through chemoproteomics screening and high-throughput optimisation” (Communications Chemistry, 2025).

Columns and labels:
Experiment in all cases: log2 ratio of Biotin-Ahx-Ub-VS probe labelling (fragment/DMSO); higher = less target engagement (more negative = stronger competition), active = hit call of the paper (q ≤ 0.05, log2 ratio ≤ -1)
Conditions in all cases: compound concentration: 200 uM; treatment time: 3 h
USP19 = biological target: T1, USP19 (UniProt O94966)
T1 sequence (whole entry): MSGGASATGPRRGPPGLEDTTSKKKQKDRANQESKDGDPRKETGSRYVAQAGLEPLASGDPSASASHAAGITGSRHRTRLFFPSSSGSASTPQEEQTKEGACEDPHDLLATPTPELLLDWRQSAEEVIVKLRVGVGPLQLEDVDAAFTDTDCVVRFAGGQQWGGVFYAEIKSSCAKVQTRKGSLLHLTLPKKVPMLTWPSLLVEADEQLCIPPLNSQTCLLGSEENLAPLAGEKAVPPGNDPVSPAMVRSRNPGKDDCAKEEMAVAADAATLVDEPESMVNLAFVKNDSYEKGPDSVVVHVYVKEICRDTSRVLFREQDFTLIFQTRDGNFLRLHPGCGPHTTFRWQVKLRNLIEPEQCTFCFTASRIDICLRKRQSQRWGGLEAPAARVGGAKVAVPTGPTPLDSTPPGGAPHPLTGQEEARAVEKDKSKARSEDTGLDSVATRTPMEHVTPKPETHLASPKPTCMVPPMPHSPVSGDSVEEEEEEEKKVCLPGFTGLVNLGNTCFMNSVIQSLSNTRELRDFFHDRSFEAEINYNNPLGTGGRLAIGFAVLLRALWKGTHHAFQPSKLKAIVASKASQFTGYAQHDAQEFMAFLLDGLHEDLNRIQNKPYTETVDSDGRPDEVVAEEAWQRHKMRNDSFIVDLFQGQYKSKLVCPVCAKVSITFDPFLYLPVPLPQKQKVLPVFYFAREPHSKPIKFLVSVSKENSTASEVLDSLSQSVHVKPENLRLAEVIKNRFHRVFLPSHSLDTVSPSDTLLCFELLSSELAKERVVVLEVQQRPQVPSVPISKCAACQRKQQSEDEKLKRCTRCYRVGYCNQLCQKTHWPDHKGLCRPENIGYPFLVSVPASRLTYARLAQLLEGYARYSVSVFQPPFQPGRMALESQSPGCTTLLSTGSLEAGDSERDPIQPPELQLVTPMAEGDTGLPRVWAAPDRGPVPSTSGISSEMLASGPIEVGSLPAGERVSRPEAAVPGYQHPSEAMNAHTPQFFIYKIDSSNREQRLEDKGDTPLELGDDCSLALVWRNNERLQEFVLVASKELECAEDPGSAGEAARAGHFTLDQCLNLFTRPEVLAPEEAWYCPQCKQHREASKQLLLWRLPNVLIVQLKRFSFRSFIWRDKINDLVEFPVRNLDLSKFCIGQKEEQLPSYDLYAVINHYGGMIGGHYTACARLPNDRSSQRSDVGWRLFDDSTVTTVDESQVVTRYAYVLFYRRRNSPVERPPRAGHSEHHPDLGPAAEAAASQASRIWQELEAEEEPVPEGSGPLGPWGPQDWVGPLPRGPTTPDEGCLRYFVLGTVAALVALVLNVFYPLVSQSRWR
Method in brief: (§1)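 Average log2 ratios of fragment over vehicle were obtained by unpaired t-test from global-median-normalised Spectronaut label-free quantities. Proteins with ≥2 unique peptides were included. HEK293T lysate (495 µg per sample) was treated in triplicate with fragment at 200 µM or vehicle for 3 h, then with Biotin-Ahx-Ub-VS at 0.5 µM final for 1 h, and labelled DUBs were NeutrAvidin-enriched and run by diaPASEF LC-MS/MS.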

USP22 = biological target: T2, USP22 (UniProt Q9UPT9)
T2 sequence (whole entry): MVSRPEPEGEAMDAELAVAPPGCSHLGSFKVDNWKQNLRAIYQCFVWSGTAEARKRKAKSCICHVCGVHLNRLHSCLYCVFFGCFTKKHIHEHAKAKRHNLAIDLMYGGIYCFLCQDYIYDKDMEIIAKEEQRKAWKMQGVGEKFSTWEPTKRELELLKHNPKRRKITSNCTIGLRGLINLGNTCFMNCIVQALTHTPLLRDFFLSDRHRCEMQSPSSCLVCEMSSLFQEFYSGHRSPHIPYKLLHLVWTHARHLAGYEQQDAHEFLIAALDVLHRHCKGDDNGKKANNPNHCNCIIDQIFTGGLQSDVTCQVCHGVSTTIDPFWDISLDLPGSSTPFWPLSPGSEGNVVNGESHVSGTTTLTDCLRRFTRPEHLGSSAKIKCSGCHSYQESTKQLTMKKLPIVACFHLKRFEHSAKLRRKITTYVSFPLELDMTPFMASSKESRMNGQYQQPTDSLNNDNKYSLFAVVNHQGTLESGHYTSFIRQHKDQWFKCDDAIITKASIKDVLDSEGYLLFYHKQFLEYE
Method in brief: as §1

USP24 = USP24 (UniProt Q9UPU5)
Sequence of USP24 (Q9UPU5 whole entry): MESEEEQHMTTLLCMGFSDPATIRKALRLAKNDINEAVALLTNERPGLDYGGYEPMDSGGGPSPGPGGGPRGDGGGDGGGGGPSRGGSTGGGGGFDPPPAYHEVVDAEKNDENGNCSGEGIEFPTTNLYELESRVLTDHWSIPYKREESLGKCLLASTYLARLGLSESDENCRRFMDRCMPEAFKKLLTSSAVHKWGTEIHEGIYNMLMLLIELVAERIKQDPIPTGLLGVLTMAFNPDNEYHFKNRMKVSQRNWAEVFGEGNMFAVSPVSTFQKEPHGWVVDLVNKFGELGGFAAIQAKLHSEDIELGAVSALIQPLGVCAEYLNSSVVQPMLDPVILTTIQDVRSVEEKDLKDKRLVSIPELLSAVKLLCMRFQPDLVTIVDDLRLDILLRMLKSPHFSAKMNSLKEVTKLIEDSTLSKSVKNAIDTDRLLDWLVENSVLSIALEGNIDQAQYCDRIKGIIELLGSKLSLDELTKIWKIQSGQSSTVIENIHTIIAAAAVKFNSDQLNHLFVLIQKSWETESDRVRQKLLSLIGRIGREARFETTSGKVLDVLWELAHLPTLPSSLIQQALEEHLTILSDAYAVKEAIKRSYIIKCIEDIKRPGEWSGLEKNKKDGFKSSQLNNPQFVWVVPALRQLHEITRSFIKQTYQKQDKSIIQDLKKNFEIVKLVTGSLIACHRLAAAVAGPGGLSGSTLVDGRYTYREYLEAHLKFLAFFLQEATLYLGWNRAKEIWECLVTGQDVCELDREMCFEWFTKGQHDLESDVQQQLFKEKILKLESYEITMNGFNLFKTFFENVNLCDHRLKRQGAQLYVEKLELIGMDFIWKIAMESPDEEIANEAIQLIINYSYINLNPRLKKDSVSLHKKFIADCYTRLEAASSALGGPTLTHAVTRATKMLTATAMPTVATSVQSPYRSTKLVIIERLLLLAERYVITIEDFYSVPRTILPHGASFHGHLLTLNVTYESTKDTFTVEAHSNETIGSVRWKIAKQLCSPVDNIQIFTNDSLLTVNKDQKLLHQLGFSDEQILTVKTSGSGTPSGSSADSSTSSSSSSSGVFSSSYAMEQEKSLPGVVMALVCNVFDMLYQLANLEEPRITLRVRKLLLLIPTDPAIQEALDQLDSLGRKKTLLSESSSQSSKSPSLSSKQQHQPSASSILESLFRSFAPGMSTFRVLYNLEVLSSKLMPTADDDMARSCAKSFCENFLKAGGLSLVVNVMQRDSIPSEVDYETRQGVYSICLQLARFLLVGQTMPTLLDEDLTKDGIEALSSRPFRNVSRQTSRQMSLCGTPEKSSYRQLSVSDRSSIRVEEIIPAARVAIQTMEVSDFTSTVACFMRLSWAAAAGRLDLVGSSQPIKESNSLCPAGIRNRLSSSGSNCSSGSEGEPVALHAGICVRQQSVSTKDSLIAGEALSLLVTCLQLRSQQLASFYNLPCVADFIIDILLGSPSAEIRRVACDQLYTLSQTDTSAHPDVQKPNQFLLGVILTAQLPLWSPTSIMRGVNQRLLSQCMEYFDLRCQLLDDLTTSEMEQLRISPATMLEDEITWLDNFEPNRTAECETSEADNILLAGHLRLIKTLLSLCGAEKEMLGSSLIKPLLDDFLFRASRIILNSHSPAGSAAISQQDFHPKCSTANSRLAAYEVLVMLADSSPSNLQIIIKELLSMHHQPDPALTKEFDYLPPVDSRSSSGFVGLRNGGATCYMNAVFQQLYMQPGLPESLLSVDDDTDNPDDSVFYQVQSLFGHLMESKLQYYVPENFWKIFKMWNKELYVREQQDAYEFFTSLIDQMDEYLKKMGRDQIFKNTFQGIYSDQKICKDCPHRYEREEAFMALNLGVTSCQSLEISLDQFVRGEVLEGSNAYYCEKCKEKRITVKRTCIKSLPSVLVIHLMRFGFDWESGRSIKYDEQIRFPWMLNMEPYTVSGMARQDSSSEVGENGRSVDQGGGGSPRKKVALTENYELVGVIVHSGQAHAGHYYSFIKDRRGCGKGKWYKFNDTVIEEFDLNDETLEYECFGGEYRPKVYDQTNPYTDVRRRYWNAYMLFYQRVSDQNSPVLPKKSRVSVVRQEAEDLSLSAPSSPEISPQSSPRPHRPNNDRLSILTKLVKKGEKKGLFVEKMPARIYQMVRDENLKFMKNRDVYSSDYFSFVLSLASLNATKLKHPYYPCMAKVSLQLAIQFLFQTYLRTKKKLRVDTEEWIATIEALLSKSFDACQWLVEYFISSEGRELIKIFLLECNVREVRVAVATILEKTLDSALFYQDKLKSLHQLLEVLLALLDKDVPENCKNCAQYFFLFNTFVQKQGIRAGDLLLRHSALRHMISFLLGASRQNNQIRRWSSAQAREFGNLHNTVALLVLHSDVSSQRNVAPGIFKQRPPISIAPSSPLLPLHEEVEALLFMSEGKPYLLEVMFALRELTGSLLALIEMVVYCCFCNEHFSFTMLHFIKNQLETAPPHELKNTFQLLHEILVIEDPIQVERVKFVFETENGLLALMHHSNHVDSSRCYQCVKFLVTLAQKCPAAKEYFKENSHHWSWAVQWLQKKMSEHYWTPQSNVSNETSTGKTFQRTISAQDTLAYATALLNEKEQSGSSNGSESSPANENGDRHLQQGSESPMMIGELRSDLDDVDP
Method in brief: as §1

USP25 = biological target: T3, USP25 (UniProt Q9UHP3)
T3 sequence (whole entry): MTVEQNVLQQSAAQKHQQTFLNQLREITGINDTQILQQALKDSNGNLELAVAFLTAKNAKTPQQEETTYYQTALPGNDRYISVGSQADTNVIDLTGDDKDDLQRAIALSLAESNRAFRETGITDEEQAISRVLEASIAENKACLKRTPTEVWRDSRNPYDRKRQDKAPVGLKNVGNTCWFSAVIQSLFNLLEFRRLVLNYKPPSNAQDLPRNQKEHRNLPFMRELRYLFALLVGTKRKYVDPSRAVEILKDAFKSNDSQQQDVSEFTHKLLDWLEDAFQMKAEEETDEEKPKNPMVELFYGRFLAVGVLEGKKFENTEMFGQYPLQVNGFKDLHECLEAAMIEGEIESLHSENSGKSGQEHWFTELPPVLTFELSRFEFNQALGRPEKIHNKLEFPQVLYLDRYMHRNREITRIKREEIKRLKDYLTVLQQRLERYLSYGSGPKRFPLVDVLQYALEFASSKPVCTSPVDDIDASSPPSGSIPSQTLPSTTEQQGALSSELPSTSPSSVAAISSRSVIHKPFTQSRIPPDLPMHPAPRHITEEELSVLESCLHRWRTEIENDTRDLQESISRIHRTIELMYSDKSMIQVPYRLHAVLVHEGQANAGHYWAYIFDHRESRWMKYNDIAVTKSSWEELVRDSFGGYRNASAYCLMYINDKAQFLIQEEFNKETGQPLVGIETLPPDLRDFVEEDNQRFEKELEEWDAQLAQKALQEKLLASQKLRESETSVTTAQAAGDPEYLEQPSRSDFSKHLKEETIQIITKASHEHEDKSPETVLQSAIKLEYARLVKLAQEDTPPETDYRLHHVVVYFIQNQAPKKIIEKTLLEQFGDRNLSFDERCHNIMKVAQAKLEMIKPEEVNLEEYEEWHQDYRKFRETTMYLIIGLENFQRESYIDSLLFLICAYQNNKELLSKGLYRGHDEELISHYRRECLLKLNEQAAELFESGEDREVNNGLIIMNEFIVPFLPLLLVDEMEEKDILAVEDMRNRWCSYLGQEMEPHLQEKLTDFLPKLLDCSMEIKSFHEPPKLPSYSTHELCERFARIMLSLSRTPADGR
Method in brief: as §1

USP28 = biological target: T4, USP28 (UniProt Q96RU2)
T4 sequence (whole entry): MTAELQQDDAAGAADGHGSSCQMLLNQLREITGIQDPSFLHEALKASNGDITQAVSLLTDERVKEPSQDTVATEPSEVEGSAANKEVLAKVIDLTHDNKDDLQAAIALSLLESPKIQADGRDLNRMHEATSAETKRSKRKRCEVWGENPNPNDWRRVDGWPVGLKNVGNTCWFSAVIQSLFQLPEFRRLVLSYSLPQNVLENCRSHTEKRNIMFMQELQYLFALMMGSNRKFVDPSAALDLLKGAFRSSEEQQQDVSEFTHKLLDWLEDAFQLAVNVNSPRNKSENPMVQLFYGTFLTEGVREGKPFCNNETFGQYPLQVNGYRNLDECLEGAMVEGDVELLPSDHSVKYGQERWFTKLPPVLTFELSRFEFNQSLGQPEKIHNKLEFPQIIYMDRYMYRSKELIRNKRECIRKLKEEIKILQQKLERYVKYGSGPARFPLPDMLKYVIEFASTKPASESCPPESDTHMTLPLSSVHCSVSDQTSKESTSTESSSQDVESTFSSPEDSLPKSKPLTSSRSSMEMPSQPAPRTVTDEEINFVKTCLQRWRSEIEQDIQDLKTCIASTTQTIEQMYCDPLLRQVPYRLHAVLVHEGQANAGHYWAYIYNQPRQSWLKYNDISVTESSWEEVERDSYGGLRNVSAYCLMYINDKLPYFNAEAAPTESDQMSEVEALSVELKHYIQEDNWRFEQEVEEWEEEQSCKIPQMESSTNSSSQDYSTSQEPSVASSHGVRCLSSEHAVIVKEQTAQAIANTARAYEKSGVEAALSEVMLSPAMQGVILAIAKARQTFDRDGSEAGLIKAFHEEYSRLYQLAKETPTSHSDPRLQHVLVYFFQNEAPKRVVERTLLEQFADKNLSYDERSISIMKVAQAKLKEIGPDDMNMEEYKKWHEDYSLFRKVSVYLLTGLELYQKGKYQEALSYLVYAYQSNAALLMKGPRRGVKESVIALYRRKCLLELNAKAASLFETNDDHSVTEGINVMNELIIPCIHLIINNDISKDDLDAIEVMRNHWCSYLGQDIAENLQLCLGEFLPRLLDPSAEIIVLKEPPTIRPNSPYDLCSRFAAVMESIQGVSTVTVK
Method in brief: as §1

Measured: log2 ratio of Biotin-Ahx-Ub-VS probe labelling

O=C(CCl)N1CCCC1c1ccsc1 (stereo not given)
inactive: USP19 -0.475 | USP22 -0.304 | USP24 -0.738 | USP25 -0.456 | USP28 -0.704
